We go through 116 molecules from PubChem BioAssay AID488890 (Southern Research Specialized Biocontainment Screening …, 2010).

The whole screen tested about 320,000 compounds, of which about 1,300 (0.41%) were called active. Not shown: some 3% with an inconclusive outcome. The rule behind the calls is not given here. A selection follows. Entries with a potency or affinity are not part of this list.

The assay is described as follows: growth inhibition of non-replicating M. tuberculosis (AID 488890).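 Note: plate controls were DMSO cells for no effect and high antibiotic wells for full effect.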 To be noted: Mycobacterium tuberculosis non-replicating, at 25 µM, stronger effect = higher value.
As to `CCc1ccc(NS(=O)(=O)c2cc3c4c(c2)CCN4C(=O)CC3)cc1`, the inhibition is 1.05%. Then `Cc1oc(-c2cccc(Cl)c2)nc1CN1CCCC(C(=O)NCc2ccco2)C1` (stereo unspecified), with 22.8%. Then `Nc1c(C(=O)OCC(=O)NCc2ccccc2)[nH]c(=O)[nH]c1=O`, with -9.15%. Then `Cc1[nH]c(=O)[nH]c(=O)c1/C=C/C(=O)O`, with -4.51%; and `CCCCn1c(N)c(N(CC(C)C)C(=O)c2ccc(-c3ccc(Cl)cc3)o2)c(=O)[nH]c1=O`, with 74.7%. As to `CNS(=O)(=O)c1ccc(-c2ccc(C=C3C(=O)NC(=O)NC3=O)o2)cc1`, the inhibition was -1.77%. Then `NS(=O)(=O)c1ccc(-c2ccc(C=C3C(=O)NC(=O)NC3=O)o2)cc1`, with 2.79%; and `CCCc1nc(SCc2ccc(Cl)cc2Cl)n[nH]1`, with 2.74%.

For the molecule `Nc1nc(SCc2ccc(Cl)cc2Cl)n[nH]1`, the inhibition turned out to be 1.74%. Then `Cc1cccc2nc(CNC(=O)C3CCC(=O)N(Cc4ccccc4F)C3)cn12` (stereo unspecified), with -13.7%; and `CC(C)n1c(SCC(=O)Nc2ccc(F)cc2)nnc1C1CC1`, with -1.85%; and `Cc1nn(C(=O)CCC(=O)NCc2ccc(OC(C)C)cc2)c2ccccc12`, with -4.46%. Then `CN(C#N)c1nccc(-c2cccs2)n1`, with 19%. Regarding `COc1ccc(CCNC(=O)c2ccc(Cl)cc2)cc1`, the inhibition is 74.1%. Then `COc1ccc(C(=O)NNC(=O)Nc2ccc(Cl)cc2)cc1`, with -7.99%.

As to `Cc1ccc(C(=O)/C=C\NCc2ccccc2)cc1`, the inhibition is 37.6%.

Consider `COc1ccc(C(=O)NCC(=O)NCC(=O)OCc2ccc(Cl)cc2)cc1`, for which the inhibition was -0.72%. Then `Cc1ccc(N/C=C/C(=O)c2ccc(C)cc2)cc1`, with 19.2%; and `COc1ccc(N/C=C/C(=O)c2ccc(Cl)cc2)cc1`, with 45.2%; and `COC(=O)c1sc2nc(N3CCCCC3)c3c(c2c1N)CCCC3`, with 1.1%. `COC(=O)C1=C(C)OC(N)=C(C#N)C1c1ccc(OC)c(CSc2ccccn2)c1` (stereo unspecified): the inhibition stood at 10.8%. Then `Cc1ccn2c(=O)nc(SCC(=O)N3CCCC3)nc2c1`, with 8.52%. Then `O=C(CN1CCCCC1)N/N=C/c1ccc(Cl)cc1Cl`, with -4.16%; and `COc1ccc(NCN2C(=O)CCC2=O)cc1`, with 61%; and `O=C1CCC(=O)N1CNc1cccnc1`, with 3.84%. Then `COc1ccccc1-c1cn(C(C)(C)C)nc1C`, with -1.55%; and `O=C(N/N=C/c1cc(Br)c(O)c(Br)c1)c1cccc(C(F)(F)F)c1`, with 21%. In the case of `O=C(N/N=C/c1cccc(C(F)(F)F)c1)c1ccc(O)cc1`, the inhibition was found to be 16.8%. Turning to `C[C@H](CO)N1C[C@H](C)[C@@H](CN(C)S(=O)(=O)c2cn(C)cn2)Oc2ccc(NC(=O)NC3CCCCC3)cc2C1=O`, the inhibition is -8.37%. Then `Cc1ccc(S(=O)(=O)N2CCOCC2)cc1C(=O)N1CCN(c2ccc(C(F)(F)F)cn2)CC1`, with 7.63%; and `CCCOc1cc(C)c(S(=O)(=O)NCc2cccs2)cc1C`, with 6.87%; and `COc1ccc(Nc2cc(C)nc(N3CCOCC3)n2)cc1`, with 11.6%.

On to `CCOc1ccc(Nc2cc(C)nc(N3CCOCC3)n2)cc1`, for which the inhibition is 4.96%.

As for `CNc1cc(C)nc(-n2nc(C)cc2C)n1`, the inhibition was 77.6%.

Take `Cc1cc(NCCO)nc(-n2nc(C)cc2C)n1`: the inhibition turned out to be 39.2%. Then `COC1(c2cc(-c3ccccc3)nc(N)n2)CCCCC1`, with 39.4%; and `CC1CN(C(C)C(=O)NC(c2ccccc2)c2ccccc2)CC(C)O1` (stereo unspecified), with -1.17%; and `Cc1cc(NC(=O)CSc2nnnn2-c2ccc(C)c(C)c2)no1`, with -1.12%. Then `O=C(C1CCCN(S(=O)(=O)c2ccc(Br)cc2)C1)N1CCOCC1` (stereo unspecified), with -4.37%; and `COCCn1cnc2c1c(=O)[nH]c(=O)n2Cc1ccccc1`, with -2.83%. Then `O=c1c2c(nc3c(-c4cccc(Br)c4)c[nH]n13)CCCC2`, with 76.9%. On to `Cc1[nH]n2c(=O)c3c(nc2c1-c1cccc2ccccc12)CCC3`, for which the inhibition came out at 61.6%. Then `Cc1[nH]n2c(=O)c3c(nc2c1-c1ccc(F)cc1)CCCC3`, with 18.2%; and `N#Cc1c[nH]n2c(=O)c3c(nc12)CCC3`, with -2.17%. Then `Cc1ccc(S(=O)(=O)/N=C(/Nc2ccc(F)cc2F)c2ccc(F)cc2)cc1`, with -16.3%. Consider `CC(Oc1ccc(Cl)cc1Cl)C(=O)Nc1ncccn1` (stereo unspecified), for which the inhibition came out at 61.7%. Then `Cc1cccc(C)c1OC(=O)CCN1C(=O)C2C3C=CC(C4CC34)C2C1=O` (stereo unspecified), with 67.5%. Then `Cc1ccc(SCC(=O)NCC2COc3ccccc3O2)cc1` (stereo unspecified), with 29.9%; and `Cc1ccc2oc(=O)c(/C=C(\O)C(C)(C)C)nc2c1`, with -1%; and `C/C(O)=C/c1nc2ccccc2[nH]c1=O`, with 1.47%.

Take `c1ccc2oc(CCc3nc4ccccc4o3)nc2c1`: the inhibition is -3.04%.

`Cc1ccc2oc(=O)c(/C=C(\O)CC(C)C)nc2c1`: the inhibition is -17.2%. Then `CC(C)(C)/C(O)=C/c1nc2ccccc2[nH]c1=O`, with -2.24%; and `CCS(=O)(=O)CCSc1nc2ccccc2o1`, with -14.9%. For `Cc1ccc(C(=O)CN2C(=O)NC3(CCCCCC3)C2=O)c(C)c1`, the inhibition is -9.85%.

Consider `CCOc1ccc(-c2nnc3sc(COc4ccc(Cl)cc4)nn23)cc1`, for which the inhibition is -1.47%. Then `CS(=O)(=O)Nc1cccc(C2=NN(C(=O)c3ccccc3Cl)C(c3ccccc3O)C2)c1` (stereo unspecified), with 30.8%; and `CC1CCN(S(=O)(=O)c2cccc(C(N)=O)c2)CC1`, with 0.16%. Then `CCn1c(CCCCc2n[nH]c(=S)n2CC)n[nH]c1=S`, with -11.8%; and `CC(=O)Nc1ccc(NC(=O)C2CCN(C(=O)NC3CCCCC3)CC2)cc1`, with -3.9%. Then `Cn1nc(C(=O)NNC(=O)C2CSC3(C)CCC(=O)N23)c2ccccc2c1=O` (stereo unspecified), with -11.1%; and `Cc1ccc2[nH]c(C)c(CCNC(=O)c3c(N)no[n+]3[O-])c2c1`, with 28.6%; and `O=C(NCCCn1ccnc1)c1cc2cc([N+](=O)[O-])ccc2oc1=O`, with -4.48%. In the case of `COC(=O)c1ccc(-c2csc(NC(=O)C3=COCCO3)n2)cc1`, the inhibition is 34.1%. Then `CC(C)NC(=O)c1cc(=O)n(C)c(=O)n1C`, with 1.53%.

Consider `Cc1nn(C)c(Oc2ccc(Cl)cc2)c1C(=O)O`, for which the inhibition was 5.18%. Take `O=S(=O)([N-]c1nc2ccccc2nc1-n1cc[n+](Cc2ccccc2)c1)c1ccc(Br)cc1`: the inhibition came to 8.51%. Then `Cc1cccn2c(=O)c3cc(C(=O)N4CC(C)CC(C)C4)sc3nc12` (stereo unspecified), with 0.79%; and `Cc1cc(C)n(-c2nc3c(c(=O)[nH]c(=O)n3C)n2CC(C)C)n1`, with 0.87%. Then `Cn1c(=O)[nH]c(=O)c2c1nc(N)n2Cc1ccccc1`, with -16.3%. Then `CSc1nc2c(c(=O)[nH]c(=O)n2C)n1Cc1ccccc1`, with 4.61%; and `CC(C)Cn1c(NCCN(C)C)nc2c1c(=O)[nH]c(=O)n2C`, with -11.4%. For `O=C(Nc1nnc(S(=O)(=O)N2CCCC2)s1)c1cccc([N+](=O)[O-])c1`, the inhibition was 43.7%. Turning to `NC(=O)c1ccc[n+](Cc2ccccc2)c1`, the inhibition is -8.91%. Then `CC(C)(C)C1CCC(C(=O)Nc2ccccc2)CC1` (stereo unspecified), with 77.8%; and `CCN1CCCC1CNC(=S)Nc1ccc(C(C)=O)cc1` (stereo unspecified), with 16.8%.

Regarding `COc1cc(/C=C2\SC(c3ccc(C)cc3)=NC2=O)cc(OC)c1OC`, the inhibition was 16.6%. Consider `COc1cc(/C=C2\N=C(C)OC2=O)cc(OC)c1OC`, for which the inhibition was -3.11%. In the case of `CCCC1CC(C)(C(=O)CSc2n[nH]c(-c3ccccc3)n2)OC1=O` (stereo unspecified), the inhibition is -9.58%. Then `CCOc1nc2ccccc2cc1/C=C/C(=O)O`, with 16.5%. Consider `Cc1ccc(N2C(=O)CC(N3CCSCC3)C2=O)c(C)c1` (stereo unspecified), for which the inhibition turned out to be 66.2%. Regarding `O=C1CC(N2CCSCC2)C(=O)N1c1ccccc1` (stereo unspecified), the inhibition stood at 17.6%. Then `COc1ccc(C(=O)O/N=C(/c2cccs2)C(C)(C)C)cc1`, with 35.7%; and `COc1ccc(-c2nnc(NC(=O)Cc3ccccc3)s2)c(OC)c1`, with 6.43%.

`O=C(Nc1nncs1)c1cc2c(s1)CCC2`: the inhibition was 2%.

Turning to `O=C(CCS(=O)(=O)c1ccccc1)Nc1nc(-c2cccs2)cs1`, the inhibition turned out to be 75.7%.

With `O=C(Nc1nc(-c2ccncc2)cs1)c1ccco1`, the inhibition was -9.61%. Then `Cc1cccc(Nc2nc(-c3cccs3)cs2)n1`, with 3.92%; and `O=C(CCS(=O)(=O)c1ccccc1)Nc1nc(-c2ccc(F)cc2)cs1`, with 0.28%; and `O=C(Nc1nc(-c2ccccc2)cs1)c1ccco1`, with 11.8%. For `COc1ccc(CCNc2nc(-c3cccnc3)cs2)cc1OC`, the inhibition is -6.11%. Then `Cc1cccc(Nc2nc(-c3ccc(F)cc3)cs2)n1`, with 18.9%; and `COc1ccc(CCNc2nc(-c3ccncc3)cs2)cc1OC`, with 15.7%; and `O=C1CC(/C=C/c2ccc([N+](=O)[O-])cc2)=Nc2ccccc2N1`, with 30.3%. Then `Cc1ccc(C)c(N2N=C(C(=O)O)CCC2=O)c1`, with -0.55%. Then `Cc1cc(N2CCN(c3ccccc3)CC2)n2nnnc2n1`, with -6.03%; and `O=C(c1nc2ccccn2c1CNCCCn1nnc2ccccc21)N1CCOCC1`, with -59.9%. On to `O=C(CSc1nnc(-c2ccncc2)o1)Nc1ccccc1Cl`, for which the inhibition was -10.3%.

Take `Cc1cc(C)cc(N(CCC#N)C(=O)CSc2ncnc3sccc23)c1`: the inhibition stood at 7.69%. `Cc1ccc(C(=O)N[C@H](C(=O)N2CCN(c3ccccc3F)CC2)C(C)C)cc1`: the inhibition worked out at 9.21%. Then `COc1ccc2cc(C(=O)C3CCCN(C(=O)c4snnc4C)C3)ccc2c1` (stereo unspecified), with 16.9%; and `O=C(O)c1ccc2noc(-c3ccccc3)c2c1`, with 26.3%; and `COc1ccc(CNC(=O)CN(C(=O)CCC(=O)Nc2ccccn2)c2ccccc2OC)cc1`, with 10.4%. Then `c1ccc(-c2csc(Nc3cccnc3)n2)nc1`, with 24.5%; and `c1ccc(Nc2nc(-c3ccncc3)cs2)cc1`, with 0.69%.

For the molecule `CC(C)(C)[C@H](N)C(=O)N[C@H]1CCC2C3CC=C4C[C@@H](O)CC[C@]4(C)C3CC[C@@]21C` (stereo partly specified), the inhibition was determined as 67.1%. Then `COC(=O)c1cc(C(=O)c2cc(Cl)ccc2O)coc1=N`, with 36%; and `CC(C)OC(=O)c1cc(C(=O)c2cc(Br)ccc2O)coc1=N`, with 76.9%. Then `COc1cc(OC)cc(-c2nnc(NC(=O)CCS(=O)(=O)c3ccccc3)o2)c1`, with 78.9%. Then `O=C(Cc1ccccc1)Nc1nnc(-c2ccco2)o1`, with -4.54%.

For `Cc1ccccc1C(=O)Nc1nnc(-c2ccco2)s1`, the inhibition was -20.8%. Then `CC(=O)Nc1nnc(-c2ccco2)o1`, with 4.52%; and `CCCCN(C(=O)CSCC(=O)Nc1ccc(OC)cc1)c1c(N)n(Cc2ccccc2)c(=O)[nH]c1=O`, with 33%.

Turning to `Cc1ccc[n+](CC(=O)Nc2nc3ccccc3s2)c1`, the inhibition worked out at 2.08%. Then `CN(C(=O)CN1CC=C(c2ccccc2)CC1)c1c(N)n(Cc2ccccc2)c(=O)[nH]c1=O`, with 8.33%; and `CN(C(=O)COC(=O)Cc1c(Cl)cccc1Cl)C1CCS(=O)(=O)C1` (stereo unspecified), with -4.22%.

One may read the inhibition as the drop in the measured response relative to a control, in per cent.
